Values joined by “and” are separate entries in the source; they are usually repeats but may differ in a detail not shown here. Equal entries are not always repeated. Out of some 5,500 compounds screened, about 2,000 (36%) were called active. Not shown: some 18% with an inconclusive outcome. No stated cut-off is given here; in the data, active means normalized growth mostly below about 0.91 (no sharp cut-off); inconclusive means no clear call, values can overlap the other calls; inactive means mostly above about 0.92. The list shows a part of the results.
Experiment: chemical genetic growth profiling, strain panel (AID 1159580);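 further: tested at 20 µM; growth read once vehicle control cultures reached saturation at 30 °C; 1 = growth at the plate median or of vehicle wells; lower values mean less growth of the strain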
Conditions: S. cerevisiae deletion strains, growth OD

Measured: normalized growth

NS(=O)(=O)c1cc2c(cc1C(F)(F)F)NC(Cc1ccccc1)NS2(=O)=O (stereo not drawn)
inactive: locus YAL021C, strain ccr4, active compounds read low 1 | locus YAL026C, strain drs2, active compounds read low 0.979 | locus YAL030W, strain snc1, active compounds read low 0.989 | locus YBL061C, strain skt5, active compounds read low 0.986 | locus YBR009C, strain hhf1, active compounds read low 0.988 | locus YBR021W, strain FUR4, active compounds read low 1.02 | locus YBR023C, strain chs3, active compounds read low 0.992 | locus YBR171W, strain sec66, active compounds read low 0.981 | locus YBR229C, strain ROT2, active compounds read low 1 | locus YBR231C, strain swc5, active compounds read low 0.986 | locus YBR279W, strain paf1, active compounds read low 1 | locus YCL011C, strain gbp2, active compounds read low 0.973 | locus YCL016C, strain dcc1, active compounds read low 0.988 | locus YCL029C, strain bik1, active compounds read low 1.01 | locus YCL061C, strain MRC1, active compounds read low 0.991 | locus YCL069W, strain vba3, active compounds read low 1 | locus YCR088W, strain abp1, active compounds read low 0.993 | locus YDL005C, strain med2, active compounds read low 0.991 | locus YDL035C, strain GPR1, active compounds read low 1.02 | locus YDL040C, strain nat1, active compounds read low 1.01 | locus YDL074C, strain BRE1, active compounds read low 0.969 | locus YDL101C, strain DUN1, active compounds read low 1 | locus YDL134C, strain PPH21, active compounds read low 1.02 | locus YDL185W, strain tfp1, active compounds read low 1.01 | locus YDL192W, strain arf1, active compounds read low 1.01 | locus YDR001C, strain nth1, active compounds read low 0.98 | locus YDR069C, strain doa4, active compounds read low 0.997 | locus YDR101C, strain arx1, active compounds read low 0.985 | locus YDR137W, strain rgp1, active compounds read low 0.977 | locus YDR159W, strain sac3, active compounds read low 0.991 | locus YDR162C, strain NBP2, active compounds read low 1.01 | locus YDR195W, strain ref2 0.983 | locus YDR297W, strain sur2, active compounds read low 0.986 | locus YDR318W, strain mcm21, active compounds read low 1.01 | locus YDR334W, strain swr1, active compounds read low 0.953 | locus YDR335W, strain msn5, active compounds read low 0.991 | locus YDR388W, active compounds read low 1.01 | locus YDR392W, strain spt3, active compounds read low 0.943 | locus YDR502C, strain sam2, active compounds read low 0.996 | locus YEL003W, strain gim4, active compounds read low 0.983 | locus YEL037C, strain rad23, active compounds read low 0.984 | locus YEL061C, strain CIN8 (second series), active compounds read low 0.989 | locus YEL061C, strain CIN8, active compounds read low 1 | locus YER015W, strain faa2, active compounds read low 0.992 | locus YER016W, strain bim1, active compounds read low 0.992 | locus YER110C, active compounds read low 1.02 | locus YER111C, strain swi4, active compounds read low 0.999 | locus YER155C, strain BEM2 (second series), active compounds read low 0.974 | locus YER155C, strain BEM2, active compounds read low 0.999 | locus YER167W, strain BCK2, active compounds read low 1.01 | locus YFR010W, strain ubp6, active compounds read low 0.971 | locus YGL078C, strain dbp3, active compounds read low 0.995 | locus YGL086W, strain mad1, active compounds read low 0.99 | locus YGL167C, strain pmr1, active compounds read low 0.989 | locus YGL173C, strain kem1, active compounds read low 0.981 | locus YGL227W, strain vid30, active compounds read low 1 | locus YGL240W, strain doc1, active compounds read low 0.984 | locus YGL248W, strain PDE1, active compounds read low 0.999 | locus YGL253W, strain hxk2, active compounds read low 0.998 | locus YGR135W, strain pre9, active compounds read low 1.04 | locus YGR229C, strain SMI1, active compounds read low 1 | locus YGR252W, strain gcn5, active compounds read low 1.01 | locus YHR013C, strain ard1, active compounds read low 0.967 | locus YHR027C, strain rpn1, active compounds read low 0.971 | locus YHR030C, strain SLT2, active compounds read low 1 and 0.973 | locus YHR079C, strain IRE1 (second series), active compounds read low 1.01 | locus YHR079C, strain IRE1, active compounds read low 0.98 | locus YHR094C, strain hxt1, active compounds read low 1.01 | locus YHR129C, strain ARP1, active compounds read low 1.01 | locus YHR142W, strain chs7, active compounds read low 0.96 | locus YHR200W, strain rpn10, active compounds read low 1.01 | locus YIL066C, strain RNR3, active compounds read low 0.999 | locus YIL073C, strain SPO22, active compounds read low 1.05 | locus YIL125W, strain kgd1, active compounds read low 0.999 | locus YIR030C, strain dcg1, active compounds read low 1.01 | locus YJL092W, strain hpr5, active compounds read low 1 | locus YJL095W, strain BCK1 (second series), active compounds read low 0.997 | locus YJL095W, strain BCK1, active compounds read low 0.97 and 0.978 | locus YJL115W, strain asf1, active compounds read low 0.966 | locus YJL129C, strain trk1, active compounds read low 1 | locus YJL134W, strain LCB3, active compounds read low 1 | locus YJL154C, strain vps35, active compounds read low 0.985 | locus YJL164C, strain tpk1, active compounds read low 0.984 | locus YJL166W, strain qcr8, active compounds read low 0.97 | locus YJL168C, strain set2, active compounds read low 1.01 | locus YJL187C, strain SWE1 (second series), active compounds read low 0.984 | locus YJL187C, strain SWE1, active compounds read low 0.994 | locus YJR043C, strain POL32, active compounds read low 0.982

— PubChem BioAssay AID1159580 (chemical genetic matrix, 2015)
